# Laboratory results reported in publication PMC11062922 (Nature Chemical Biology, 2023).
# System: RIPK2
# Set-up: species or system human, MV4-11 + K-562 + COLO205 + SK-N-BE2 + OVCAR-8
# Settings: read-out: apparent Kd; compound concentrations:100 nM and 1000 nM (sheet 'Samples'); n = 1
row,Structure (SMILES),potency estimated from few doses [nM]
1,NCCNS(=O)(=O)c1ccc(-c2ccnc3[nH]ccc23)cc1 [GSK977617A],974
2,O=C1NC(=O)C(N2CCc3ccccc32)=C1c1ccccc1Cl [SB-373598],273
3,Cl.NCc1ccc(-c2nc(-c3ccc(Cl)c(O)c3)c(-c3ccncc3)[nH]2)cc1 [SB-476429-A],22.7
4,CC(C)N1CCC(n2cnc(-c3ccc(F)cc3)c2-c2ccnc(N)n2)CC1 [SB-223132],559
5,Cc1cccc(-c2nc(Nc3ccncc3)c3sccc3n2)n1 [GW869641X],722
6,Cl.ON=C1CCc2cc(-c3nc(C4CCNCC4)[nH]c3-c3ccncc3)ccc21 [SB-614067-R],320
7,CN1C[C@@H]2Cn3c(c(C4=C(c5cn(C)c6ccccc56)C(=O)NC4=O)c4ccccc43)C[C@H]2C1.Cl [RO0320234-001],407

# System: RPS6KA3
# Set-up: species or system human, MV4-11 + K-562 + COLO205 + SK-N-BE2 + OVCAR-8
# Settings: read-out: apparent Kd; compound concentrations:100 nM and 1000 nM (sheet 'Samples'); n = 1
row,Structure (SMILES),potency estimated from few doses [nM]
1,O=C1NC(=O)C(N2CCc3ccccc32)=C1c1ccccc1Cl [SB-373598],966
2,Cl.Cl.NCC(C(=O)Nc1cc(Br)c(-c2ccnc3[nH]ccc23)s1)c1ccccc1.NCC(C(=O)Nc1cc(Br)c(-c2ccnc3[nH]ccc23)s1)c1ccccc1 (stereo not drawn) [GSK1269851A],1840
3,CNC(=O)c1ccccc1Nc1nc(Nc2ccc(N3CCOCC3)cc2)ncc1Cl.Cl [GSK1576028A],549
4,CN1C[C@@H]2Cn3c(c(C4=C(c5cn(C)c6ccccc56)C(=O)NC4=O)c4ccccc43)C[C@H]2C1.Cl [RO0320234-001],2100
5,Cc1ccc2c(-c3ccncc3)c(-c3ccc(F)cc3)nn2c1.Cl [GW461484A],1950

# System: RPS6KA4
# Set-up: species or system human, MV4-11 + K-562 + COLO205 + SK-N-BE2 + OVCAR-8
# Settings: read-out: apparent Kd; compound concentrations:100 nM and 1000 nM (sheet 'Samples'); n = 1
row,Structure (SMILES),potency estimated from few doses [nM]
1,NCCNS(=O)(=O)c1ccc(-c2ccnc3[nH]ccc23)cc1 [GSK977617A],588
2,O=C1NC(=O)C(N2CCc3ccccc32)=C1c1ccccc1Cl [SB-373598],1220
3,CNC(=O)c1ccccc1Nc1nc(Nc2ccc(N3CCOCC3)cc2)ncc1Cl.Cl [GSK1576028A],427
4,CN1C[C@@H]2Cn3c(c(C4=C(c5cn(C)c6ccccc56)C(=O)NC4=O)c4ccccc43)C[C@H]2C1.Cl [RO0320234-001],1630

# System: RPS6KA6
# Set-up: species or system human, MV4-11 + K-562 + COLO205 + SK-N-BE2 + OVCAR-8
# Settings: read-out: apparent Kd; compound concentrations:100 nM and 1000 nM (sheet 'Samples'); n = 1
row,Structure (SMILES),potency estimated from few doses [nM]
1,NCCNS(=O)(=O)c1ccc(-c2ccnc3[nH]ccc23)cc1 [GSK977617A],373
2,O=C1NC(=O)C(N2CCc3ccccc32)=C1c1ccccc1Cl [SB-373598],125
3,Cl.Cl.NCC(C(=O)Nc1cc(Br)c(-c2ccnc3[nH]ccc23)s1)c1ccccc1.NCC(C(=O)Nc1cc(Br)c(-c2ccnc3[nH]ccc23)s1)c1ccccc1 (stereo not drawn) [GSK1269851A],364
4,CC(C)N1CCC(n2cnc(-c3ccc(F)cc3)c2-c2ccnc(N)n2)CC1 [SB-223132],466
5,CN1C[C@@H]2Cn3c(c(C4=C(c5cn(C)c6ccccc56)C(=O)NC4=O)c4ccccc43)C[C@H]2C1.Cl [RO0320234-001],215
6,Cc1ccc2c(-c3ccncc3)c(-c3ccc(F)cc3)nn2c1.Cl [GW461484A],248

# System: SIK2
# Set-up: species or system human, MV4-11 + K-562 + COLO205 + SK-N-BE2 + OVCAR-8
# Settings: read-out: apparent Kd; compound concentrations:100 nM and 1000 nM (sheet 'Samples'); n = 1
row,Structure (SMILES),potency estimated from few doses [nM]
1,NCCNS(=O)(=O)c1ccc(-c2ccnc3[nH]ccc23)cc1 [GSK977617A],560
2,O=C1NC(=O)C(N2CCc3ccccc32)=C1c1ccccc1Cl [SB-373598],192
3,Cl.Cl.NCC(C(=O)Nc1cc(Br)c(-c2ccnc3[nH]ccc23)s1)c1ccccc1.NCC(C(=O)Nc1cc(Br)c(-c2ccnc3[nH]ccc23)s1)c1ccccc1 (stereo not drawn) [GSK1269851A],751
4,CC(C)N1CCC(n2cnc(-c3ccc(F)cc3)c2-c2ccnc(N)n2)CC1 [SB-223132],700
5,CNC(=O)c1ccccc1Nc1nc(Nc2ccc(N3CCOCC3)cc2)ncc1Cl.Cl [GSK1576028A],611
6,CN1C[C@@H]2Cn3c(c(C4=C(c5cn(C)c6ccccc56)C(=O)NC4=O)c4ccccc43)C[C@H]2C1.Cl [RO0320234-001],230
7,Cc1ccc2c(-c3ccncc3)c(-c3ccc(F)cc3)nn2c1.Cl [GW461484A],696

# System: SRC
# Set-up: species or system human, MV4-11 + K-562 + COLO205 + SK-N-BE2 + OVCAR-8
# Settings: read-out: apparent Kd; compound concentrations:100 nM and 1000 nM (sheet 'Samples'); n = 1
row,Structure (SMILES),potency estimated from few doses [nM]
1,NCCNS(=O)(=O)c1ccc(-c2ccnc3[nH]ccc23)cc1 [GSK977617A],589
2,O=C1NC(=O)C(N2CCc3ccccc32)=C1c1ccccc1Cl [SB-373598],134
3,Cl.Cl.NCC(C(=O)Nc1cc(Br)c(-c2ccnc3[nH]ccc23)s1)c1ccccc1.NCC(C(=O)Nc1cc(Br)c(-c2ccnc3[nH]ccc23)s1)c1ccccc1 (stereo not drawn) [GSK1269851A],523
4,CC(C)N1CCC(n2cnc(-c3ccc(F)cc3)c2-c2ccnc(N)n2)CC1 [SB-223132],964
5,CNC(=O)c1ccccc1Nc1nc(Nc2ccc(N3CCOCC3)cc2)ncc1Cl.Cl [GSK1576028A],1280
6,CN1C[C@@H]2Cn3c(c(C4=C(c5cn(C)c6ccccc56)C(=O)NC4=O)c4ccccc43)C[C@H]2C1.Cl [RO0320234-001],120
7,Cc1ccc2c(-c3ccncc3)c(-c3ccc(F)cc3)nn2c1.Cl [GW461484A],593
